Sampled rows, rich in hits. Any-hit rate of the full collection: about 2.2%.
LGR2 antag = inhibitors of bursicon-induced Drosophila LGR2 receptor cAMP signaling; HEK293 LGR2, CRE-luciferase, bursicon-stimulated, 4 h; inhibition, % at 9.99 µM; 380,000 tested, 0.35% active;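 active means drop in luminescence signal, shown as inhibition above about 50% in the replicate tests, limit read from the data, passing the limit was not always enough; inconclusive means probably only some replicates passing the limit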;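 further: agonist challenge used bursicon conditioned medium at about half maximal strength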
MITF TRPM1 inh = inhibitors of MITF-driven TRPM1 promoter in melanoma cells. SK-MEL-5 TRPM1 promoter luciferase, 24 h. inhibition, % at 12.5 µM. 330,000 tested, 0.83% active;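 active means mean inhibition across replicates of 60% or more, whatever share of single replicates reaches that level; inconclusive means some that reach 60%, reason not given; inactive means mean inhibition across replicates below 60%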
PAX8 inh HTS = lowers PAX8-driven luciferase in RMG-I cells. inhibition, % at 12.6 µM. AID 652154. 360,000 tested, 1.2% active. RMG-I TPO-luciferase reporter, SteadyGlo, 24 h;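 active means mean replicate inhibition at least 60% with every replicate also reaching 60%; inconclusive means only one of the two criteria is met; inactive means mean below 60% and not all replicates reaching 60%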;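 further: luciferase light reporting Pax8 driven TPO promoter activity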
EWS-Fli block = EWS/Fli transcriptional activity inhibition; A673 NR0B1-luciferase reporter, viability-normalised; inhibition, % at 12.6 µM; 350,000 tested, 0.67% active; AID 651661;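 active means mean inhibition of at least 50% after viability correction, with every replicate also passing that limit; inconclusive means mean reaches 50% but only one of two replicates passes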;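 further: firefly luciferase signal divided by Alamar Blue viability fluorescence both relative to DMSO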
LMP1 NFkB inh = reduces LMP1-driven NF-kappaB luciferase signal | inhibition, % at 12.5 µM | AID 504558 | LMP1-induced NF-kappaB luciferase reporter cells, luminescence | 350,000 tested, 0.69% active; in the data active means inhibition above about 41%; inconclusive means no clear call, values can overlap the other calls
Shn3 3UTR inh = inhibitors of Schnurri-3 3'UTR reporter in osteoblasts; Clone20 osteoblast Shn3 3'UTR firefly luciferase, 24 h; inhibition, % at 12.5 µM; 360,000 tested, 0.52% active; AID 588674;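 active means mean inhibition of at least 75% with every replicate also reaching 75%; inconclusive means mean inhibition at least 75% but some replicate below; inactive means mean inhibition below 75%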
Numbers stand for hits; i = inactive; ? = inconclusive; nt = no result given.

SMILES | LGR2 antag | MITF TRPM1 inh | PAX8 inh HTS | EWS-Fli block | LMP1 NFkB inh | Shn3 3UTR inh
Cn1cc(C(=O)CCl)c2ccccc21 | i | 83 | i | i | i | i
C[C@H](NC(=O)C[C@H]1C[C@@H]2c3cc(NC(=O)C4CCOCC4)ccc3O[C@@H]2[C@H](CO)O1)c1ccccc1 | i | nt | i | i | nt | nt
CCN1CCN(c2ccc(S(=O)(=O)N3CCOCC3)cc2NC(=O)/C=C/c2ccc([N+](=O)[O-])cc2)CC1 | i | 64 | 72 | i | i | i
Cc1ccc(N2CCN(C3=NC(=O)/C(=C\c4cn[nH]c4-c4ccccc4)S3)CC2)cc1 | i | i | i | nt | 69 | i
CCOC(=O)c1c(SCCN2CCCC2)n(-c2ccccc2)c(=S)n(-c2ccccc2)c1=O | i | 96 | i | 61 | i | ?
CCN(CC)c1ccc2c(c1)oc(=O)c1c(Cl)cc(=O)oc12 | nt | 80.4 | nt | nt | i | 96.3
CN(C)c1ccc(-c2ccnc3c2CC(C)(C(=O)NCc2ccccc2)O3)cc1 (stereo unspecified) | i | nt | i | 61 | nt | i
O=C(Cn1c(=O)c2cccn2c2cccnc21)N1CCN(c2ccccc2F)CC1 | i | i | i | i | 71 | i
C[C@@H]1CCCCO[C@H](CN(C)C(=O)Nc2ccc(C(F)(F)F)cc2)[C@H](C)CN([C@@H](C)CO)C(=O)c2cc(NS(C)(=O)=O)ccc2O1 | i | nt | i | i | nt | nt
CC(C)NC(=O)N1CC[C@@H]2[C@H]1c1cc(-c3ccccc3)ccc1N(C)[C@H]2CO | i | nt | i | i | nt | nt
COc1ccc(OCc2cccc(C(=O)NN)c2)cc1 | i | i | i | nt | 62 | i
N#Cc1c(N)n(C2OC(CO)C(O)C2O)c2ncnc(N)c12 (stereo unspecified) | 91 | 71 | 109 | i | 66 | i
CCOc1cc(/C=N/NC(=O)c2ccccc2OCc2ccc(F)cc2)ccc1O | i | i | i | i | i | i
CC(C)C(=O)Nc1ccc2c(c1)C(=O)N(C)[C@@H]1CC[C@H](CC(=O)O)O[C@H]1CO2 | i | nt | i | i | nt | nt
O=S(=O)(c1ccccc1)N1CC2(C1)[C@@H](c1ccccc1)[C@H](CO)N2CC1CC1 | i | nt | nt | nt | nt | nt
COc1ccc(C(=O)NCc2cc(C)nc3ccccc23)cc1 | i | i | i | 53 | i | i
Cc1ccc(-n2c(Cl)c(Cl)nc(Cl)c2=O)cc1 | nt | 94.9 | nt | nt | 71.5 | 95.6
CC1(C(=O)NCC2CCOCC2)Cc2c(-c3cccc(C(F)(F)F)c3)ccnc2O1 (stereo unspecified) | i | nt | i | 52 | nt | i
Cc1ccc(C(=O)Nc2ccccn2)cc1S(=O)(=O)N1CCOCC1 | i | i | i | i | i | i
O=C(Nc1cccc(O)c1)c1cccc(S(=O)(=O)Nc2cccc(O)c2)c1 | i | i | i | i | 49 | i
C[C@H](CO)N1C[C@H](C)[C@H](CN(C)S(C)(=O)=O)Oc2ccc(NC(=O)C3CCCCC3)cc2C1=O | i | nt | i | i | nt | nt
CCOc1cccc(-c2nnc3sc(C4CCCCC4)nn23)c1 | nt | i | nt | nt | i | i
Cc1ccccc1NC(=O)c1c([N+](=O)[O-])c(C(C)(C)C)nn1C | i | i | i | i | 55 | i
CCCCOc1ccc(Br)cc1CSC(=N)N | i | i | i | i | i | 92
COc1ccccc1-c1ccc(C2[C@H]3CNC[C@@H]2N3C(=O)Nc2ccccc2Cl)cc1 (stereo partly specified) | i | nt | i | 62 | nt | nt
SMILES | LGR2 antag | MITF TRPM1 inh | PAX8 inh HTS | EWS-Fli block | LMP1 NFkB inh | Shn3 3UTR inh
CCCC(=O)Nc1ccc2c(c1)OC[C@H](C)N(Cc1nccs1)C[C@@H](C)[C@H](OC)CN(C)C2=O | i | nt | i | i | nt | nt
Cc1ccc(C)c2nc3sc(C(=O)N4CCOCC4)c(N)c3cc12 | i | i | i | i | i | i
C[C@@H]1CN([C@@H](C)CO)C(=O)c2cc(NC(=O)NC3CCCCC3)ccc2O[C@@H](C)CCCCO[C@H]1CN(C)C(=O)CCC(F)(F)F | i | nt | nt | i | nt | nt
CCCNC(=O)[C@@H]1[C@@H](CO)[C@@H]2Cn3c(ccc(-c4ccncc4)c3=O)[C@H]1N2CC1CC1 | i | nt | i | i | nt | nt
CCC(=O)Nc1ccc2c(c1)C(=O)N(C)[C@H]1CC[C@@H](CC(=O)NCCc3ccccc3)O[C@H]1CO2 | i | nt | i | i | nt | nt
C[C@@H]1CN([C@H](C)CO)C(=O)c2cc(NS(=O)(=O)c3ccccc3)ccc2O[C@@H](C)CCCCO[C@@H]1CN(C)Cc1ccc(C(F)(F)F)cc1 | i | nt | 101.7 | i | nt | nt
C[C@@H]1CN([C@@H](C)CO)C(=O)c2cc(NC(=O)Cc3ccccc3)ccc2O[C@@H](C)CCCCO[C@H]1CN(C)Cc1ccc2c(c1)OCO2 | i | nt | i | i | nt | nt
CN(C)CCCN(C(=O)c1ccc([N+](=O)[O-])s1)c1nc2cc3c(cc2s1)OCCO3 | i | 67 | i | nt | i | i
Cc1ccc(-c2cn3nc(C)c(C)nc3n2)cc1 | nt | 64 | nt | nt | 63 | i
CCN(Cc1ccccc1)S(=O)(=O)c1ccc(C(=O)N(CCCN(C)C)c2nc3ccc(F)cc3s2)cc1 | i | 91 | i | i | i | i
COc1ccc(C(=O)Nn2c(SCC(=O)NC3CCCCC3)nc3ccccc3c2=O)cc1 | nt | i | i | nt | 55 | i
COc1ccc2c3c(n(C)c2c1)[C@@H](CO)N(C(=O)C1CCC1)CC31CN(C(=O)Nc2cccc(F)c2)C1 | i | nt | nt | i | nt | nt
CC(C)(C)[C@@H]1COC(=O)[C@@H](NC(=O)OCC2c3ccccc3-c3ccccc32)C/C=C\C[C@@H](CC(=O)NCCO)C(=O)N1 | i | i | i | i | i | 86
Cc1cc(C(=O)COc2cc(F)ccc2[N+](=O)[O-])c(C)n1C1CC1 | i | i | i | i | i | i
COc1ccc2c3c(n(C)c2c1)[C@@H](CO)N(Cc1ccccc1)CC31CCN(S(=O)(=O)c2ccc(C)cc2)CC1 | i | nt | i | i | nt | nt
CN1C[C@H](O)COC[C@@H]2O[C@@H](CC(=O)N3CCN(c4ccccc4)CC3)CC[C@H]21 | i | nt | i | i | nt | nt
CC(=O)c1sc(NC(=O)CS(=O)(=O)c2ccc(F)cc2)nc1C | i | i | nt | i | i | i
Cc1cc(C(=O)Nc2ccc3c(c2)C(=O)N(C)[C@H]2CC[C@@H](CC(=O)NCc4ccc(-c5ccccc5)cc4)O[C@@H]2CO3)no1 | i | nt | 64.9 | i | nt | nt
C[C@H]1CN([C@@H](C)CO)C(=O)c2cc(-c3ccccc3F)cnc2O[C@H]1CN(C)Cc1cccc(C(=O)O)c1 | i | nt | nt | i | nt | nt
Cc1cc(F)ccc1S(=O)(=O)Nc1ccccc1C(=O)Nc1ccccc1-c1nc2ccccc2[nH]1 | nt | ? | nt | nt | i | 91
